Shown are actives, neighbours in structure and some others; about 15% of the full set was active somewhere.
RORgamma inh – inhibitors of mouse ROR gamma transcriptional activity; P51450; Drosophila S2 Gal4-RORgamma UAS-luciferase reporter, 20 h; Potency, µM (top dose mostly 53.6 µM), usual class: inhibitors; hit rate 5.4% among 310,000; AID 2551; further: nearly all actives have a fitted effect of over 60% in size
Target sequence (P51450 whole entry, looked up, the tested form may be a part): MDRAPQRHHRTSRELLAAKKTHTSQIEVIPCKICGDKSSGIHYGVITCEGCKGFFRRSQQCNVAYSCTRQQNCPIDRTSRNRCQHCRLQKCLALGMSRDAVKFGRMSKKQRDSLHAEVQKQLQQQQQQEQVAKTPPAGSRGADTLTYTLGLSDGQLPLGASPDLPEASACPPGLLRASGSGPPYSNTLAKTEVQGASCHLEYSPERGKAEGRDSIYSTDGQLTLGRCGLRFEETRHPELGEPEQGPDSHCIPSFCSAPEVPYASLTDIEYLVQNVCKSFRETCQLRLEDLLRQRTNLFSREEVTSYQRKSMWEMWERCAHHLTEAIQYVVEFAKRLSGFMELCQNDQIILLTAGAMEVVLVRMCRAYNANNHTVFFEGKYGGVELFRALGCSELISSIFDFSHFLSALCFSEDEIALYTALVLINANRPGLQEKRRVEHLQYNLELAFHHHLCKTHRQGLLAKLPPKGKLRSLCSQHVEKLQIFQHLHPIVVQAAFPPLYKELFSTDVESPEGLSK
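Stably transfected Drosophila Schneider cells are the test system, with ROR gamma fused to Gal4 and luciferase under UAS control; luminescence is read after 20 hr of 700 uM copper sulfate induction at ambient temperature.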
ELG1 DNA repair – inhibitors of ELG1-dependent DNA repair in HEK293T cells; Potency, µM (titrated, usually from 46.1 µM), usual class: inhibitors; HEK293T ELG1-luciferase reporter, luminescence, 16 h; DNA damage induced by 5-fluorouridine; hit rate 2.3% among 330,000; further: nearly all actives have a fitted effect of over 55% in size
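DMSO vehicle served as the neutral condition. Each well held 2,000 cells given 5-fluorouridine plus compound; after 16 hr at 37 °C/5% CO2, ONE-Glo was added and luciferase measured 30 min later.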
VP16 counter – Gal4-VP16 reporter inhibition counter-screen | AID 2546 | Drosophila S2 Gal4-VP16 UAS-luciferase, luminescence, 20 h | Potency, µM (series often up to 53.6 µM), hits mostly inhibitors | hit rate 3.5% among 310,000;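 further: Gal4-VP16 expression switched on by copper sulfate through the metallothionein promoter; nearly all actives have a fitted effect of over 50% in size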
TDP1 cell CPT – DT40-hTDP1 cell growth loss with CPT; chicken DT40 Tdp1-/-;hTDP1 cells + 20 nM CPT, ATP luminescence, 48 h; Potency, µM (titrated, usually from 46.2 µM), usual class: inhibitors; hit rate 12% among 420,000; further: nearly all actives have a fitted effect of over 55% in size
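Chicken DT40 Tdp1-/- cells complemented with human TDP1, 400 cells/well, exposed to compounds plus 20 nM camptothecin for at least 48 h at 37 C; viability read as ATP content by CellTiter-Glo luminescence.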
ALOX12 inh – inhibitors of human 12S-lipoxygenase ALOX12; hit rate 1.1% among 580,000; P18054; Potency, µM (titrated, usually from 108 µM), usual class: inhibitors; purified 12hLO, xylenol orange hydroperoxide absorbance
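Hydroperoxide product was detected by ferrous iron/xylenol orange as the 573 to 405 nm absorbance ratio. Arachidonic acid at 40 uM (final) was turned over for 30 min at room temperature by 150 nM human 12hLO, pH 7.0 Hepes buffer, after 15 min compound preincubation.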
TDP1 cell noCPT – qHTS for Inhibitors of human tyrosyl-DNA phosphodiesterase 1 (TDP1): qHTS in cells in absence of CPT; Potency, µM (series often up to 46.2 µM), most hits filed as inhibitors; hit rate 15% among 420,000; DT40 Tdp1-/- hTDP1 cells, no CPT, ATP luminescence, 48 h; AID 686978, 2013; further: nearly all actives have a fitted effect of over 55% in size
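Stably hTDP1-transfected Tdp1-null chicken DT40 cells were treated with library compounds minus camptothecin and grown for at least 48 hr at 37 °C, after which cellular ATP was quantified by luminescence.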
Of the large screens only hits and unclear results are named; the others gave an inactive call. The call rests on the fitted dose curve; in most records, active means well fitted curve in the direction sought with a large enough effect; inconclusive means small, poorly fitted or top-dose-only effect, or another doubt; inactive means no such curve, though single readings can be large; an effect the other way counts as inactive or inconclusive.

Cc1ccccc1NC(=O)c1cnn2cccnc12	none (no result: RORgamma inh, ELG1 DNA repair, VP16 counter, TDP1 cell CPT, TDP1 cell noCPT)
NC(=S)NNc1c(F)c(F)c(F)c(F)c1F	RORgamma inh 12.6µM, VP16 counter inconclusive, TDP1 cell CPT inconclusive, TDP1 cell noCPT inconclusive
N#Cc1ccccc1N1CCN(C(=O)CCc2ccc(F)c(F)c2)CC1=O	none (no result: RORgamma inh, ELG1 DNA repair, VP16 counter, TDP1 cell CPT, TDP1 cell noCPT)
COc1cccc(C(O)c2nc3ccccc3n2C(C)C)c1 (configuration not stated)	none
CCC1CCCCN1C(=O)c1c[nH]c2ccc(S(=O)(=O)Nc3cccc(OC)c3)cc2c1=O (configuration not stated)	ALOX12 inh inconclusive (no result: RORgamma inh, ELG1 DNA repair, VP16 counter)
CC(C)N1CCc2c(sc(NC(=O)c3nc4ccccc4s3)c2C(N)=O)C1	TDP1 cell CPT 13µM, TDP1 cell noCPT 21µM
Cc1ccccc1CN(C)C(=O)CN1CCCC1c1ccc2c(c1)OCCCO2 (configuration not stated)	none (no result: RORgamma inh, ELG1 DNA repair, VP16 counter, TDP1 cell CPT, TDP1 cell noCPT)
Cc1ccc(NC(=S)c2nc3ccccc3[nH]2)cc1	RORgamma inh 3.2µM, ELG1 DNA repair inconclusive, VP16 counter 7.9µM, TDP1 cell CPT 13µM, TDP1 cell noCPT 10µM
COC(=O)c1sc(NC(=O)C2CCCCC2)c(C(=O)OC)c1C	none (no result: RORgamma inh, ELG1 DNA repair, VP16 counter, TDP1 cell CPT, TDP1 cell noCPT)
CN(C)S(=O)(=O)c1ccc(C(=O)Nc2cccnc2)cc1	none
Cc1ccccc1S(=O)(=O)N1CCn2c(nn(CC3CC3)c2=O)C1	none (no result: RORgamma inh, ELG1 DNA repair, VP16 counter, TDP1 cell CPT, TDP1 cell noCPT)
O=C(O)COc1ccc(/C=N/NC(=O)/C(=C/C=C/c2ccccc2)NC(=O)c2ccccc2)cc1	none
CCS(=O)(=O)N1CCC(Nc2cccnc2)C1 (configuration not stated)	none (no result: RORgamma inh, ELG1 DNA repair, VP16 counter, TDP1 cell CPT, TDP1 cell noCPT)
O=C(CN1C(=O)NC2(CCCC2)C1=O)Nc1cccc2cccnc12	none (no result: RORgamma inh, ELG1 DNA repair, VP16 counter, TDP1 cell CPT, TDP1 cell noCPT)
CCOc1ccc(N=Nc2ccc(N)cc2N)cc1	RORgamma inh 8.9µM, VP16 counter 10µM, TDP1 cell CPT inconclusive, TDP1 cell noCPT inconclusive (no result: ELG1 DNA repair, ALOX12 inh)
O=C(NC(c1ccccc1)c1ccccc1)C12CC3CC(CC(O)(C3)C1)C2	none (no result: RORgamma inh, ELG1 DNA repair, VP16 counter, TDP1 cell CPT, TDP1 cell noCPT)
O=C1COc2ccccc2C(c2nc3ccccc3[nH]2)N1Cc1ccccc1 (configuration not stated)	TDP1 cell CPT inconclusive, TDP1 cell noCPT 16µM (no result: RORgamma inh, ELG1 DNA repair, VP16 counter)
COc1ccc(OC)c(NC(=O)c2cc3c(OC)c(OC)c(OC)cc3[nH]2)c1	none (no result: RORgamma inh, ELG1 DNA repair, VP16 counter, TDP1 cell CPT, TDP1 cell noCPT)
COc1cc(NS(=O)(=O)c2ccc(NC(=S)NC(=O)c3cccs3)cc2)nc(OC)n1	ALOX12 inh 31.6µM
CC1c2ccccc2SC(CCCN(C)C)c2ccccc21 (configuration not stated)	RORgamma inh inconclusive, VP16 counter inconclusive, TDP1 cell CPT 16µM, TDP1 cell noCPT inconclusive
CC(Nc1nc(-c2cccc(Br)c2)cs1)c1nc2cc(Cl)c(N3CCCCC3)cc2n1CCOCCO (configuration not stated)	ELG1 DNA repair inconclusive, TDP1 cell CPT inconclusive, TDP1 cell noCPT inconclusive
COc1cc(NC(=O)c2cc(-c3ccc(Cl)c(Cl)c3)on2)cc(OC)c1OC	TDP1 cell CPT 8.2µM, TDP1 cell noCPT inconclusive (no result: RORgamma inh, ELG1 DNA repair, VP16 counter)
CN1CCC(=NNc2ncnc3sc4c(c23)CCCC4)CC1	RORgamma inh inconclusive, ELG1 DNA repair inconclusive, TDP1 cell CPT 16µM, TDP1 cell noCPT 21µM
COc1ccc(-c2ccccc2C(=O)N(C(C)C)C(C)C)c2cccnc12	none (no result: RORgamma inh, ELG1 DNA repair, VP16 counter, TDP1 cell CPT, TDP1 cell noCPT)
O=C(O)c1ccccc1NS(=O)(=O)c1ccc(N/N=C/c2c(-c3ccccc3)[nH]c3ccccc23)c([N+](=O)[O-])c1	ALOX12 inh 13µM (no result: RORgamma inh, ELG1 DNA repair, VP16 counter, TDP1 cell CPT, TDP1 cell noCPT)
Cc1ccc(C(=O)N/C(=C\c2ccc(-c3ccc(Cl)cc3)o2)C(=O)NCCCN(C)C)cc1	RORgamma inh inconclusive, ELG1 DNA repair inconclusive, VP16 counter inconclusive, TDP1 cell CPT 12µM, TDP1 cell noCPT 12µM
Cc1ncccc1C(=O)N1CCCCCCN(C)C(=O)[C@@H]2CCC[C@@H]21	none (no result: RORgamma inh, ELG1 DNA repair, VP16 counter, TDP1 cell CPT, TDP1 cell noCPT)
CN(C)c1ccc(-c2ccnc3c2CC(C)(C(=O)NCc2ccncc2)O3)cc1 (configuration not stated)	TDP1 cell CPT inconclusive, TDP1 cell noCPT inconclusive (no result: RORgamma inh, ELG1 DNA repair, VP16 counter)
